Hit rate of the full screen: of about 350,000 compounds, about 6,000 (1.7%) were called active. Roughly 5% stayed inconclusive and do not appear here. The entries come from a sample that favours actives as a whole. A number with no mark means an inactive call. Cut-off read from the data, not from the text of the source: active = CPE inhibition above about 20% (passing the limit was not always enough); inconclusive = no clear call, values can overlap the other calls; tested in BHK-21 cells.

The assay in a line: protection of cells from dengue 2 killing – plate reader, single concentration, primary screen (AID 651640).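 Note: 0% = median of neutral control wells and 100% = median of positive control wells.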 As to conditions: DENV2-infected cells, cytopathic effect rescue, at 9.99 µM, hits give high values. (In general: Damage to the host cells serves as the signal in cytopathic effect assays.)
Take `CN(C)C(=O)CCc1ccc2c3c([nH]c2c1)[C@]1(CCC2CCCC2)[C@@H](C(=O)N2CCOCC2)C[C@H](CC(=O)NCc2ccco2)C(=O)N1CC3`: the CPE inhibition is -10.7%.
Consider `COc1ccc(NC(=S)Nc2ccc(S(N)(=O)=O)cc2)c(C)c1`, for which the CPE inhibition is 5.31%.
As for `C[C@H]1CN([C@@H](C)CO)C(=O)c2cccc(NC(=O)C3CCCCC3)c2O[C@H]1CN(C)Cc1ccc(C(F)(F)F)cc1`, the CPE inhibition was 12.9%.
The value for `C[C@@H]1CCCCO[C@@H](CN(C)C(=O)CCC(F)(F)F)[C@H](C)CN([C@@H](C)CO)C(=O)c2cc(NC(=O)CCCN(C)C)ccc2O1` was 3.1%; that for `CCC(=O)N1C[C@@H](O)COC[C@H]2O[C@H](CC(=O)NCC3CCCCC3)CC[C@@H]21` was -3.58%; that for `C[C@@H]1CCCCO[C@H](CN(C)C(=O)NC2CCCCC2)[C@H](C)CN([C@@H](C)CO)C(=O)c2cc(NC(=O)Nc3ccc(F)cc3)ccc2O1` was 3.1%.
The value for `O=C(Nc1ccc2c(c1)[C@@H]1C[C@H](CC(=O)N3CCOCC3)O[C@@H](CO)[C@@H]1O2)C1CCOCC1` was 14.6%; that for `COc1cccc(S(=O)(=O)N[C@H]2C=C[C@@H](CC(=O)NCc3ccc(F)cc3)O[C@@H]2CO)c1` was 3.36%; that for `C[C@@H]1CN([C@H](C)CO)C(=O)c2cc(NC(=O)Nc3ccc4c(c3)OCO4)ccc2O[C@H]1CN(C)C(=O)Nc1ccccc1` was 6.05%.
The value for `COc1ccccc1NC(=O)N[C@H]1C=C[C@H](CC(=O)N[C@@H](C)c2ccccc2)O[C@H]1CO` was 4.39%; that for `COc1ccc(-c2ccc([C@@H]3[C@@H](C#N)N(C(=O)C4CCC4)[C@@H]3CO)cc2)cc1` was -14%.
As to `COc1ccc(S(=O)(=O)Nc2ccc3c(c2)C(=O)N([C@@H](C)CO)C[C@H](C)[C@H](CN(C)S(=O)(=O)c2c(C)noc2C)OCCCC[C@@H](C)O3)cc1`, the CPE inhibition was 36% (active).
In the case of `O=C(C[C@@H]1CC[C@H]2[C@@H](COC[C@@H](O)CN2C(=O)c2ccc3c(c2)OCO3)O1)NC1Cc2ccccc2C1`, the CPE inhibition was 35.1% (active).
Next, `O=C(CN1CCN(c2ccccc2)CC1)Nc1ccc(F)cc1`: -6.81%.
Next, `COc1ccc(NC(=O)N(C)C[C@H]2OCCCC[C@@H](C)Oc3ccc(NS(=O)(=O)c4ccc(F)cc4)cc3C(=O)N([C@H](C)CO)C[C@H]2C)cc1`: 10.2%.
Next, `CC(C)C(=O)Nc1ccc2c(c1)C(=O)N(C)[C@@H]1CC[C@@H](CC(=O)NCCc3ccccc3)O[C@H]1CO2`: 19%; `C[C@@H]1CCCCO[C@H](CN(C)S(=O)(=O)c2cccs2)[C@@H](C)CN([C@H](C)CO)C(=O)c2cc(NC(=O)Nc3ccccc3)ccc2O1`: 9.31%.
For `O=C(C[C@H]1CC[C@H]2[C@@H](COC[C@H](O)CN2C(=O)Nc2ccc(Cl)cc2)O1)NCC1CC1`, the CPE inhibition is 85.5% (active).
The value for `C[C@@H]1CCCCO[C@@H](CN(C)S(=O)(=O)c2ccc(F)cc2)[C@@H](C)CN([C@@H](C)CO)C(=O)c2cc(NS(=O)(=O)c3cccs3)ccc2O1` was 12.7%; that for `C[C@@H]1CCCCO[C@@H](CN(C)Cc2ccc3c(c2)OCO3)[C@@H](C)CN([C@@H](C)CO)C(=O)c2cc(NC(=O)Nc3ccccc3)ccc2O1` was -0.739%.
For `CN(C)C(=O)c1cccc(-c2ccc(C3[C@H]4CNC[C@@H]3N4C(=O)Nc3ccccc3F)cc2)c1` (some centres not stated), the CPE inhibition was 23.3% (active).
As for `CO[C@@H]1CN(C)C(=O)c2cc(NS(=O)(=O)c3ccc(Cl)cc3)ccc2OC[C@H](C)NC[C@@H]1C`, the CPE inhibition is -4.08%.
As for `CO[C@H]1CN(C)C(=O)c2ccc(NS(C)(=O)=O)cc2OC[C@H](C)N(C(=O)C2CCC2)C[C@H]1C`, the CPE inhibition was -2.45%.
The value for `C/C=C/c1cccc(-c2nc(C(=O)NCCN3CCCCC3)cc3c2[C@@H](CCO)N([S@](=O)C(C)(C)C)C3)c1` was 8.26%; that for `O=S(=O)(c1ccc(F)cc1)N1CCCCN2[C@H](C1)[C@H](c1ccc(C3=CCCCC3)cc1)[C@@H]2CO` was -4.44%; that for `CN1C(=O)c2cc(NC(=O)C3CCOCC3)ccc2OC[C@H]2O[C@@H](CC(=O)NCC3CCCCC3)CC[C@@H]21` was 1.63%.
The value for `CNS(=O)(=O)c1cccc(C(=O)OCC(=O)N2c3ccccc3NC(=O)C2(C)C)c1` was 28.3% (active); that for `COc1ccc(-c2cc(NC=O)c3ncc(-c4ccccc4)n3c2)cc1OC` was 8.91%; that for `CC(=O)N(C)C[C@H]1Oc2ncc(C#CC3(O)CCCC3)cc2C(=O)N([C@@H](C)CO)C[C@@H]1C` was -10.8%.
On to `CO[C@H]1CN(C)C(=O)c2cc(NC(=O)c3nc4ccccc4s3)ccc2OC[C@H](C)N(Cc2cccnc2)C[C@@H]1C`, for which the CPE inhibition was 21.1% (active).
The value for `C[C@@H]1CN([C@@H](C)CO)C(=O)c2cccc(NC(=O)C3CC3)c2O[C@@H]1CN(C)C` was 11.8%; that for `COc1ccc(S(=O)(=O)N(C)C[C@H]2OCCCC[C@@H](C)Oc3ccc(NC(=O)c4ccncc4)cc3C(=O)N([C@H](C)CO)C[C@@H]2C)cc1` was -4.42%; that for `C[C@@H]1CN([C@@H](C)CO)C(=O)c2cc(NC(=O)NC3CCCCC3)ccc2O[C@@H](C)CCCCO[C@H]1CN(C)Cc1ccccc1` was 1.48%.
Take `CC(C)NC(=O)Nc1ccc2c(c1)C(=O)N(C)[C@H]1CC[C@H](CC(=O)NCC3CCCCC3)O[C@@H]1CO2`: the CPE inhibition is -11%.
For the compound `Cc1cc(F)ccc1S(=O)(=O)Nc1ncnc2scc(-c3ccc(F)cc3)c12`, the CPE inhibition is 46.8% (active).
Next, `O=S(=O)(c1ccc(F)cc1)N1CCCCN2[C@H](CO)[C@@H](c3ccc(C#CC4CCCC4)cc3)[C@H]2C1`: -3.13%; `COc1ccc(C2CC(c3cccs3)=NN2C(=O)CCC(=O)O)cc1OC` (configuration not stated): 36.9% (active).
With `CN(C)C(=O)[C@@H]1[C@@H](CO)[C@@H]2Cn3c(cccc3=O)[C@@H]2N1C(=O)C1CCC1`, the CPE inhibition is -0.032%.
The value for `CCC(=O)N(C)C[C@H]1Oc2ncc(C#Cc3cccnc3)cc2C(=O)N([C@H](C)CO)C[C@H]1C` was 4.92%; that for `COc1ccc(C2=NN(C(=O)CCC(=O)O)C(c3cccs3)C2)cc1OC` (configuration not stated) was -2.94%.
The value for `COC(=O)c1c(-c2ccc(OC)cc2)c2c(c3c4cc(OC)ccc4n(S(=O)(=O)c4ccc(F)cc4)c13)C(=O)N(C)C2` was 44.7% (active).
The value for `C[C@H](O)C#Cc1ccc2c(c1)O[C@H](CN(C)Cc1cccnc1)[C@H](C)CN([C@H](C)CO)S2(=O)=O` was 9.35%; that for `C[C@H]1CN([C@@H](C)CO)C(=O)c2cccc(NC(=O)C3CCCCC3)c2O[C@H]1CN(C)C(=O)NC1CCCCC1` was 1.03%; that for `CO[C@@H]1CN(C)C(=O)c2cc(NC(C)=O)ccc2OC[C@@H](C)N(C(=O)NC2CCCCC2)C[C@H]1C` was -11%.
`COc1ccc(OC)c(C(=O)c2ccc(Cl)cc2)c1`: the CPE inhibition was 1.87%.
The value for `C[C@@H]1CN([C@H](C)CO)C(=O)c2cccc(NC(=O)Nc3ccccc3)c2O[C@@H]1CN(C)C(=O)NC1CCCCC1` was -11%; that for `C[C@H](CO)N1C[C@H](C)[C@H](CN(C)C)Oc2cc(C#Cc3ccccc3F)ccc2S1(=O)=O` was -8.31%; that for `COc1ccc(OC)c(NC(=O)N[C@H](Cc2ccccc2)C(=O)NN)c1` was -9.79%.
The value for `OC[C@H]1[C@@H](c2ccc(C#Cc3ccccc3F)cc2)[C@H]2CN(CC3CCOCC3)CCCCN21` was -16.8%.
Regarding `O=C(C1CCN(S(=O)(=O)c2ccc(Br)s2)CC1)N1CCN(c2ccccc2)CC1`, the CPE inhibition is -4.17%.
Next, `COc1ccc(CNC(=O)C2CC(c3ccc(C(F)(F)F)cc3)=NO2)cc1` (configuration not stated): 87.8% (active).
As to `Cc1ccc(CC2(C)C(=O)Nc3ccc(OC(F)(F)F)cc32)cc1` (configuration not stated), the CPE inhibition was 6.39%.
For the compound `CC(C)C#Cc1ccc([C@H]2[C@H](CO)N3CCCCN(C(=O)c4ccc(F)cc4)C[C@@H]23)cc1`, the CPE inhibition was 10.5%.
On to `C[C@H](CO)N1C[C@H](C)[C@@H](CN(C)C)Oc2ccc(NS(=O)(=O)c3cccs3)cc2C1=O`, for which the CPE inhibition was -7.81%.
As to `CCCCCCn1c(=O)n2n(c1=O)C[C@]1(OC(=O)NCc3ccc(OC)c(OC)c3)CN(S(=O)(=O)c3ccc(C)cc3)C[C@]1(O)C2`, the CPE inhibition is 33.2% (active).
The value for `C[C@H](O)C#Cc1ccc([C@@H]2[C@@H](CO)N3CCCCN(C(=O)c4ccncc4)C[C@@H]23)cc1` was -16.7%.
Regarding `CC(C)NC(=O)N1[C@@H]2CN(C(=O)Nc3ccc(F)cc3)c3ccccc3[C@@H]2[C@@H]1CO`, the CPE inhibition is 8.2%.
Next, `C[C@@H]1CN([C@H](C)CO)C(=O)c2cc(NC(=O)NC3CCCCC3)ccc2O[C@H]1CN(C)C(=O)Nc1ccccc1`: 1%; `C[C@@H]1CCCCO[C@@H](CN(C)S(C)(=O)=O)[C@@H](C)CN([C@@H](C)CO)C(=O)c2cc(NS(=O)(=O)c3ccc(Cl)cc3)ccc2O1`: -9.73%; `COc1ccc(S(=O)(=O)N(C)C[C@H]2Oc3ccc(NC(=O)CCC(F)(F)F)cc3CC(=O)N([C@H](C)CO)C[C@@H]2C)cc1`: 15.8%.
The value for `O=C(NCc1ccncc1)c1ccc(NS(=O)(=O)c2cccc([N+](=O)[O-])c2)cc1` was -0.812%.
Take `COc1ccc(S(=O)(=O)N[C@H]2C=C[C@@H](CC(=O)O)O[C@@H]2CO)cc1`: the CPE inhibition is -1.75%.

The values are drawn from PubChem BioAssay AID651640 (Broad Institute, 2012).
